This note sets out measurements from PubChem BioAssay (NCI).

Each structure is given as a SMILES string. This is part of a sample that, as a whole, favours compounds with a hit. Of some 79,000 tested, about 15% had one in any assay. Values without a mark were called inactive. Active and inactive are the calls of the source. Rule as the data show it: active = growth inhibition above about 70%; inactive = the rest.

A short description of assay [1]: NCI Yeast Anticancer Drug Screen. Data for the rad50 strain (AID 155).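 Also: 0% = growth of vehicle-only cultures of the same strain.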 The note with it: S. cerevisiae rad50 strain growth inhibition; at 50.0 µM; stronger effect = higher value. The gist of the method: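 Relative growth inhibition (compound vs vehicle) was measured in yeast with a defined repair-gene alteration.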
The nature of assay [2]: NCI Yeast Anticancer Drug Screen. Data for the mec2-1 strain (AID 157). The note with it: S. cerevisiae mec2-1 strain, at 50.0 µM, stronger effect = higher value. An outline of the steps: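 mec2-1 yeast strain, carrying an alteration in DNA damage repair or cell cycle control, was exposed to compounds; growth inhibition was measured relative to vehicle-treated controls.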
Assay [3] in a line: NCI Yeast Anticancer Drug Screen. Data for the sgs1 mgt1 strain (AID 161).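 Also: 0% = growth of cultures given vehicle only.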 Particulars: S. cerevisiae sgs1 mgt1 strain, at 50.0 µM, stronger effect = higher value. The gist of the method: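 Growth of a repair-deficient yeast mutant was monitored after compound treatment and expressed as inhibition relative to vehicle-treated cultures.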
Assay [4] is described as follows: NCI Yeast Anticancer Drug Screen. Data for the cln2 rad14 strain (AID 165).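 Also: 0% = growth equal to vehicle treated cultures.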 The note with it: S. cerevisiae cln2 rad14 strain, at 50.0 µM, stronger effect = higher value. An outline of the steps: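 Yeast carrying cln2 and rad14 alterations (cell cycle control and DNA damage repair) were exposed to compounds. Growth inhibition was measured against vehicle-treated controls.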

A short description of assay [5]: NCI Yeast Anticancer Drug Screen. Data for the bub3 strain (AID 167). Particulars: S. cerevisiae bub3 mutant strain, at 50.0 µM, stronger effect = higher value. An outline of the steps:
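Screening used yeast with an engineered genetic alteration affecting cell cycle control. Compound-exposed cultures were compared with vehicle cultures, and reduced growth was taken as inhibition.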

Assay [6] in a line: NCI Yeast Anticancer Drug Screen. Data for the mlh1 rad18 strain (AID 175). The note with it: S. cerevisiae mlh1 rad18 strain growth inhibition; at 50.0 µM; stronger effect = higher value. The gist of the method: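 Growth inhibition of the yeast strain was measured after compound exposure and expressed relative to vehicle-treated controls. The strain carries defined defects in DNA damage repair.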

Take `O=C(OCC1CCCO1)c1ccc(Cl)cc1` (stereo not given): the growth inhibition was 13.7% in assay [1]; -4.4% in assay [2]; 24.9% in assay [3]; 34.1% in assay [4]; 8% in assay [5]; 7.2% in assay [6].

Take `COc1ccc2ccccc2c1I`: the growth inhibition is 18.4% in assay [1]; 1.4% in assay [2]; 2.75% in assay [3]; 10.7% in assay [4]; 23.6% in assay [5]; 9.45% in assay [6].

Take `Cc1cccc(-n2c(N)c(-c3nc4ccccc4[nH]3)sc2=S)c1`: the growth inhibition in assay [1] is 6.7%; in assay [2] it was -11.9%; in assay [3], 13.4%; in assay [4] it was 10.2%; in assay [5], 3.4%; in assay [6], 2.6%.

As to `Cc1cc(OCCCC[N+](C)(C)Cc2ccc(Br)o2)c(C(C)C)cc1Cl`, the growth inhibition in assay [1] is 99.5% (active); in assay [2] it was 99.5% (active); in assay [3] it was 99.2% (active); in assay [4] it was 99.3% (active); in assay [5], 99.2% (active); in assay [6], 99.3% (active).

As to `C=C1[C@@H]([C@@]2(C)C=CC(=O)C(C)(C)[C@@H]2CC(=O)OC)CC[C@@]2(C)C(c3ccoc3)OC(=O)[C@H]3O[C@]132` (stereo not given in full), the growth inhibition in assay [1] was -3.35%; in assay [2] it was -1.5%; in assay [3], 16.9%; in assay [4], 15.5%; in assay [5] it was 16.4%; in assay [6], -34.5%.

As to `CSC1=N[C@H](c2ccccc2)CS1`, the growth inhibition in assay [1] is 21.9%; in assay [2], -9.85%; in assay [3], 21.7%; in assay [4], -3.1%; in assay [5] it was 20.2%; in assay [6], 23.4%.

For `CCCC(=O)Oc1ccc(C(C)(C)C)cc1`, the growth inhibition in assay [1] is 38.7%; in assay [2], 6.75%; in assay [3], 15.2%; in assay [4], 10.8%; in assay [5], 20.4%; in assay [6], 5.5%.

`CN(CC1CCCCC1=O)CC1CCCCC1=O` (stereo not given): the growth inhibition in assay [1] is 8.65%; in assay [2], 10.2%; in assay [3], -11.1%; in assay [4] it was -8.8%; in assay [5], 19%; in assay [6], -3.55%.

As for `CN(C)c1ccc(/C=C/c2nc3ccc([N+](=O)[O-])cc3[nH]2)cc1`, the growth inhibition in assay [1] is -2.4%; in assay [2] it was 3.6%; in assay [3], 9.65%; in assay [4], 14.2%; in assay [5], 0.6%; in assay [6] it was 0.1%.

As for `CCOC(=O)COC(=O)C1C(C(N)=O)N(CC(=O)OCC)CCN1CC(=O)OCC` (stereo not given), the growth inhibition in assay [1] is 1.85%; in assay [2], 1.9%; in assay [3] it was -7.9%; in assay [4], -0.85%; in assay [5] it was -2.45%; in assay [6] it was 2.25%.

Take `Cc1cc(O)c(C(c2cccnc2)c2c(O)cc(C)[nH]c2=O)c(=O)[nH]1`: the growth inhibition in assay [1] was 1.95%; in assay [2], -14.8%; in assay [3] it was -40.1%; in assay [4], 11.8%; in assay [5], -30.2%; in assay [6] it was 30.1%.

On to `O=C1c2ccccc2C(=O)N1CCc1ccccn1`, for which the growth inhibition in assay [1] was 5.5%; in assay [2], -6%; in assay [3], 3.95%; in assay [4] it was -27.1%; in assay [5] it was -0.45%; in assay [6], -22.9%.

In the case of `Cc1ccc(-c2c(C#N)c(-c3ccccc3)c(C#N)c(=O)n2NS(=O)(=O)c2ccc(C)cc2)cc1`, the growth inhibition in assay [1] is 3.65%; in assay [2] it was 28.1%; in assay [3], 17.1%; in assay [4] it was 18.7%; in assay [5], 18.2%; in assay [6] it was 23.3%.

As for `CCOC(=O)c1cn(CC)c2c(ccc3cnccc32)c1=O`, the growth inhibition in assay [1] is -3.55%; in assay [2] it was -18.4%; in assay [3], -18.4%; in assay [4] it was 29.6%; in assay [5], -11%; in assay [6], 10.2%.

For `COc1nc2cc(C)c(C)cc2n1C1OC(CO)C(O)C1O` (stereo not given), the growth inhibition was -12.6% in assay [1]; 16.4% in assay [2]; 6.95% in assay [3]; -8.3% in assay [4]; -0.9% in assay [5]; -7% in assay [6].

As for `Cc1nc2ccc(I)cc2c(=O)n1-c1ccc(N=Cc2ccc(N(C)C)cc2)cc1`, the growth inhibition was 4.7% in assay [1]; 9.1% in assay [2]; 14.3% in assay [3]; 4.95% in assay [4]; -2.9% in assay [5]; 10.9% in assay [6].

In the case of `O=C(O)/C=C1/CCC(=O)O1`, the growth inhibition was -5.25% in assay [1]; -0.2% in assay [2]; 0.05% in assay [3]; 10.8% in assay [4]; 20.1% in assay [5]; -0.65% in assay [6].

On to `C/C=C(\C(=C\C)c1ccc(OC(=O)c2ccccc2)c(C2CCCCC2)c1)c1ccc(O)c(C2CCCCC2)c1`, for which the growth inhibition in assay [1] is 49%; in assay [2] it was 34.5%; in assay [3], 44.9%; in assay [4], 30.4%; in assay [5], 2.95%; in assay [6], 45.8%.

As for `CC(C)CC(N)C(=O)OCN1C(=O)C2C3C=CC(C2C1=O)C1C2C(=O)N(COC(=O)C(N)CC(C)C)C(=O)C2C31` (stereo not given), the growth inhibition in assay [1] was 16.1%; in assay [2] it was 15.6%; in assay [3], 5.05%; in assay [4], 36.5%; in assay [5], -0.05%; in assay [6] it was 9.7%.

With `CCCCCCCCS(N)(=O)=O`, the growth inhibition was 0.8% in assay [1]; -15.2% in assay [2]; -4.1% in assay [3]; -11.4% in assay [4]; -2.55% in assay [5]; -8.95% in assay [6].
